T1: RBFOX1 RRM (Homo sapiens, UniProt Q9NWB1 109-208)
T1 sequence: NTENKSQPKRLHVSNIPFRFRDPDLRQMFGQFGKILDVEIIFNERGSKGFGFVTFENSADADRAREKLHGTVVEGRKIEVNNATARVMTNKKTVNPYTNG

B1: CAACUAC (DNA:RNA)
RNA: GGGAGACCGGAAUUCAGAUUGUCCCAACUACUUAAAUCCCGUCGUAGCCACCA
DNA 1: CAATCTGAATTCCGGTCTCCC
DNA 2: TGGTGGCTACGACGGGATT
B2: UGACGCG (DNA:RNA)
RNA: B1 RNA with C25U, A26G, U29G, A30C, C31G
DNA 1: CAATCTGAATTCCGGTCTCCC
DNA 2: TGGTGGCTACGACGGGATT
B3: UACCGAU (DNA:RNA)
RNA: B1 RNA with C25U, A27C, U29G, C31U
DNA 1: CAATCTGAATTCCGGTCTCCC
DNA 2: TGGTGGCTACGACGGGATT
B4: GACGCUG (DNA:RNA)
RNA: B1 RNA with C25G, A27C, C28G, U29C, A30U, C31G
DNA 1: CAATCTGAATTCCGGTCTCCC
DNA 2: TGGTGGCTACGACGGGATT
B5: GGGGAUC (DNA:RNA)
RNA: B1 RNA with C25G, A26G, A27G, C28G, U29A, A30U
DNA 1: CAATCTGAATTCCGGTCTCCC
DNA 2: TGGTGGCTACGACGGGATT
B6: GGGAUCU (DNA:RNA)
RNA: B1 RNA with C25G, A26G, A27G, C28A, A30C, C31U
DNA 1: CAATCTGAATTCCGGTCTCCC
DNA 2: TGGTGGCTACGACGGGATT
B7: GUUAAUC (DNA:RNA)
RNA: B1 RNA with C25G, A26U, A27U, C28A, U29A, A30U
DNA 1: CAATCTGAATTCCGGTCTCCC
DNA 2: TGGTGGCTACGACGGGATT
B8: GGAGAUC (DNA:RNA)
RNA: B1 RNA with C25G, A26G, C28G, U29A, A30U
DNA 1: CAATCTGAATTCCGGTCTCCC
DNA 2: TGGTGGCTACGACGGGATT
B9: GCGGAUC (DNA:RNA)
RNA: B1 RNA with C25G, A26C, A27G, C28G, U29A, A30U
DNA 1: CAATCTGAATTCCGGTCTCCC
DNA 2: TGGTGGCTACGACGGGATT
B10: CGGAGUC (DNA:RNA)
RNA: B1 RNA with A26G, A27G, C28A, U29G, A30U
DNA 1: CAATCTGAATTCCGGTCTCCC
DNA 2: TGGTGGCTACGACGGGATT
B11: GGGAAUC (DNA:RNA)
RNA: B1 RNA with C25G, A26G, A27G, C28A, U29A, A30U
DNA 1: CAATCTGAATTCCGGTCTCCC
DNA 2: TGGTGGCTACGACGGGATT
B12: GGGAGUC (DNA:RNA)
RNA: B1 RNA with C25G, A26G, A27G, C28A, U29G, A30U
DNA 1: CAATCTGAATTCCGGTCTCCC
DNA 2: TGGTGGCTACGACGGGATT
B13: GGAUCUC (DNA:RNA)
RNA: B1 RNA with C25G, A26G, C28U, U29C, A30U
DNA 1: CAATCTGAATTCCGGTCTCCC
DNA 2: TGGTGGCTACGACGGGATT
B14: GGAUCUU (DNA:RNA)
RNA: B1 RNA with C25G, A26G, C28U, U29C, A30U, C31U
DNA 1: CAATCTGAATTCCGGTCTCCC
DNA 2: TGGTGGCTACGACGGGATT
B15: CGGAUCU (DNA:RNA)
RNA: B1 RNA with A26G, A27G, C28A, A30C, C31U
DNA 1: CAATCTGAATTCCGGTCTCCC
DNA 2: TGGTGGCTACGACGGGATT
B16: GGAGUCU (DNA:RNA)
RNA: B1 RNA with C25G, A26G, C28G, A30C, C31U
DNA 1: CAATCTGAATTCCGGTCTCCC
DNA 2: TGGTGGCTACGACGGGATT

Changes are numbered by the printed parent chain; changes in the protein carry UniProt numbers. The full ranking holds about 16,000 sequences; the median of “ka relative to ugcaugu” is about 0.0091, and the highest 2% start at about 0.032. The sample holds the highest values, similar sequences and a random draw of the others, so the mix is not that of the screen.

Our source for the binding signal values is publication PMC9911399, “Two distinct binding modes provide the RNA-binding protein RbFox with extraordinary sequence specificity”.

The target in the assay is T1, RBFOX1 RRM. The experiment in a line: EMSA; HiTS-Eq, 1 nM pool, 10 min; buffer printed only for the single-RNA assays: 10 mM Tris pH 7.5, 150 mM NaCl, 3.4 mM EDTA, 0.001% NP-40, 30 C. As to conditions: tags: His6 N-terminal (pET28a); label: 5' 32P. In a few lines:
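Relative association constants, normalised to the cognate motif, were derived by comparing read counts of each RNA species with those of the control reaction. The RNA sequenced was the free fraction, separated by 8% native PAGE after a 10 min equilibration in 50 µL of 1 nM 5′-radiolabelled RNA (7 randomized nucleotides) with increasing concentrations of purified wild-type or mutant RbFox RRM.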
A general note: A gel shift assay detects complexes by their altered migration in electrophoresis.
In the case of B1, the binding signal is 0.000393 KA relative to UGCAUGU.

Regarding B2, the binding signal was 0.0215 KA relative to UGCAUGU.

As for B3, the binding signal is 0.00545 KA relative to UGCAUGU.

Regarding B4, the binding signal was 0.0241 KA relative to UGCAUGU.

In the case of B5, the binding signal was 0.0348 KA relative to UGCAUGU.

As to B6, the binding signal was 0.0381 KA relative to UGCAUGU.

In the case of B7, the binding signal is 0.00989 KA relative to UGCAUGU.

Take B8: the binding signal was 0.0208 KA relative to UGCAUGU.

As for B9, the binding signal is 0.00958 KA relative to UGCAUGU.

Consider B10, for which the binding signal was 0.0303 KA relative to UGCAUGU.

In the case of B11, the binding signal is 0.0328 KA relative to UGCAUGU.

As for B12, the binding signal is 0.0339 KA relative to UGCAUGU.

With B13, the binding signal was 0.0209 KA relative to UGCAUGU.

As for B14, the binding signal is 0.0133 KA relative to UGCAUGU.

Consider B15, for which the binding signal is 0.0232 KA relative to UGCAUGU.

Regarding B16, the binding signal is 0.0284 KA relative to UGCAUGU.
